Structures can show the parent of a compound that is named as a salt. ± gives the standard deviation of the averaged measurements.

For one assay, the system named is E. coli TESEC Mtb DapB. Description: growth (OD600 after 10 h); higher = more growth (less inhibition). The settings on record: arabinose induction (level): High; compound 0.1 mM; raw OD600 reference: median of DMSO wells […], cell-free background 0.041. The protocol:
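TESEC E. coli strains in which the native enzyme is deleted and replaced by arabinose-inducible Mtb Asd, DapB, CysH or TrpD, each grown in its selective medium. Strains were screened against the Prestwick library at 0.1 mM and 1% DMSO in 384-well format at low and high arabinose induction. Growth is read as OD600 after 10 h in triplicate.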
On to `COc1cc2nc(N(C)CCCNC(=O)C3CCCO3)nc(N)c2cc1OC` (stereo not given) [Alfuzosin hydrochloride], for which the growth worked out at 0.217 ± 0.007.
The same measure, in the same setting: then `Cc1c(N)c(=O)n(-c2ccccc2)n1C` [Ampyrone], with 0.175 ± 0.0078; and `CN[C@@H]1[C@@H](O[C@H]2O[C@H](CO)[C@@H](N)[C@H](O)[C@H]2O)OC2C[C@@H](N)[C@@H](O[C@H]3[C@H](O)[C@@H](O)[C@H](N)C[C@@H]3N)OC2[C@@H]1O` (stereo not given in full) [Apramycin], with 0.0527 ± 0.0023.
`CC[N+](C)(C)Cc1ccccc1Br` [Bretylium tosylate] had a growth of 0.221 ± 0.025.
`CCN1CCCC(OC(=O)C(c2ccccc2)c2ccccc2)C1` (stereo not given) [Piperidolate hydrochloride]: the growth was 0.178 ± 0.018.
Same read-out and setting: then `Cc1ncc([N+](=O)[O-])n1CC(O)CCl` (stereo not given) [Ornidazole], with 0.191 ± 0.0088; and `O=C1CCc2ccc(OCCCCN3CCN(c4cccc(Cl)c4Cl)CC3)cc2N1` [Aripiprazole], with 0.177 ± 0.011.
Still for that read-out and setting: then `CN[C@@H]1[C@@H](O)[C@@H](O[C@@H]2[C@@H](O)[C@H](O[C@H]3OC(CN)=CC[C@H]3N)[C@@H](N)C[C@H]2N)OC[C@]1(C)O` [Sisomicin sulfate], with 0.144 ± 0.032; and `CC(C)(C)NC(=O)[C@@H]1C[C@@H]2CCCC[C@@H]2CN1C[C@@H](O)[C@H](Cc1ccccc1)NC(=O)[C@H](CC(N)=O)NC(=O)c1ccc2ccccc2n1` [Saquinavir mesylate], with 0.05287 ± 0.00045; and `Oc1c(I)cc(Cl)c2cccnc12` [Clioquinol], with 0.0573 ± 0.0004.
`CN(Cc1cnc2nc(N)nc(N)c2n1)c1ccc(C(=O)N[C@@H](CCC(=O)O)C(=O)O)cc1` [Methotrexate] yielded a growth of 0.2 ± 0.0058.
For `C/C=C(/C(=C/C)c1ccc(O)cc1)c1ccc(O)cc1` [Dienestrol], the growth was found to be 0.122 ± 0.035.
The same measure, in the same setting: then `Cc1cc(=O)oc2cc(O)ccc12` [Hymecromone], with 0.198 ± 0.0059.
For `OCCOCCN1CCN(C(c2ccccc2)c2ccc(Cl)cc2)CC1` (stereo not given) [Hydroxyzine dihydrochloride], the growth worked out at 0.182 ± 0.011.
Same read-out and setting: then `CCN(CC)CCOC(=O)C1(c2ccc([N+](=O)[O-])cc2)CCCC1` [Nitrocaramiphen hydrochloride], with 0.161 ± 0.01.
Turning to `CCc1cc(C(N)=S)ccn1` [Ethionamide], the growth was determined as 0.206 ± 0.011.
Same read-out and setting: then `CC(C)NCC(O)c1ccc(NS(C)(=O)=O)cc1` (stereo not given) [Sotalol hydrochloride], with 0.181 ± 0.016.
On the same count and under the same terms, then `CC(=O)Nc1c(I)c(NC(C)=O)c(I)c(C(=O)O)c1I` [Diatrizoic acid dihydrate], with 0.197 ± 0.013; and `C[C@]12CC[C@@H]3c4ccc(O)cc4CC[C@H]3[C@@H]1C[C@@H](O)[C@@H]2O` [Estriol], with 0.183 ± 0.008.
The same measure, in the same setting: then `CC(=O)OCC(=O)[C@@]12N=C(C)O[C@@H]1C[C@H]1[C@@H]3CCC4=CC(=O)C=C[C@]4(C)[C@H]3[C@@H](O)C[C@@]12C` [Deflazacort], with 0.186 ± 0.0061.

Still in this assay, the particulars now being: arabinose induction (level): Low; compound 0.1 mM; raw OD600 reference: median of DMSO wells 0.227, cell-free background 0.041.
The compound `COc1cc2nc(N(C)CCCNC(=O)C3CCCO3)nc(N)c2cc1OC` (stereo not given) [Alfuzosin hydrochloride] came in with a growth of 0.229 ± 0.006.
The same measure, in the same setting: then `Cc1c(N)c(=O)n(-c2ccccc2)n1C` [Ampyrone], with 0.209 ± 0.011.
The compound `CN[C@@H]1[C@@H](O[C@H]2O[C@H](CO)[C@@H](N)[C@H](O)[C@H]2O)OC2C[C@@H](N)[C@@H](O[C@H]3[C@H](O)[C@@H](O)[C@H](N)C[C@@H]3N)OC2[C@@H]1O` (stereo not given in full) [Apramycin] yielded a growth of 0.048 ± 0.0016.
Compound `CC[N+](C)(C)Cc1ccccc1Br` [Bretylium tosylate] gave a growth of 0.241 ± 0.013.
Turning to `CCN1CCCC(OC(=O)C(c2ccccc2)c2ccccc2)C1` (stereo not given) [Piperidolate hydrochloride], the growth was determined as 0.182 ± 0.0083.
As to `Cc1ncc([N+](=O)[O-])n1CC(O)CCl` (stereo not given) [Ornidazole], the growth came to 0.218 ± 0.031.
Same read-out and setting: then `O=C1CCc2ccc(OCCCCN3CCN(c4cccc(Cl)c4Cl)CC3)cc2N1` [Aripiprazole], with 0.213 ± 0.021; and `CN[C@@H]1[C@@H](O)[C@@H](O[C@@H]2[C@@H](O)[C@H](O[C@H]3OC(CN)=CC[C@H]3N)[C@@H](N)C[C@H]2N)OC[C@]1(C)O` [Sisomicin sulfate], with 0.0843 ± 0.01; and `CC(C)(C)NC(=O)[C@@H]1C[C@@H]2CCCC[C@@H]2CN1C[C@@H](O)[C@H](Cc1ccccc1)NC(=O)[C@H](CC(N)=O)NC(=O)c1ccc2ccccc2n1` [Saquinavir mesylate], with 0.0578 ± 0.0085.
Still for that read-out and setting: then `Oc1c(I)cc(Cl)c2cccnc12` [Clioquinol], with 0.0551 ± 0.0021; and `CN(Cc1cnc2nc(N)nc(N)c2n1)c1ccc(C(=O)N[C@@H](CCC(=O)O)C(=O)O)cc1` [Methotrexate], with 0.254 ± 0.022; and `C/C=C(/C(=C/C)c1ccc(O)cc1)c1ccc(O)cc1` [Dienestrol], with 0.0554 ± 0.0074.
On the same count and under the same terms, then `Cc1cc(=O)oc2cc(O)ccc12` [Hymecromone], with 0.208 ± 0.032; and `OCCOCCN1CCN(C(c2ccccc2)c2ccc(Cl)cc2)CC1` (stereo not given) [Hydroxyzine dihydrochloride], with 0.239 ± 0.048.
Take `CCN(CC)CCOC(=O)C1(c2ccc([N+](=O)[O-])cc2)CCCC1` [Nitrocaramiphen hydrochloride]: the growth stood at 0.18 ± 0.017.
`CCc1cc(C(N)=S)ccn1` [Ethionamide] displayed a growth of 0.217 ± 0.027.
With `CC(C)NCC(O)c1ccc(NS(C)(=O)=O)cc1` (stereo not given) [Sotalol hydrochloride], the growth stood at 0.221 ± 0.016.
Still for that read-out and setting: then `CC(=O)Nc1c(I)c(NC(C)=O)c(I)c(C(=O)O)c1I` [Diatrizoic acid dihydrate], with 0.235 ± 0.023.
In the case of `C[C@]12CC[C@@H]3c4ccc(O)cc4CC[C@H]3[C@@H]1C[C@@H](O)[C@@H]2O` [Estriol], the growth was determined as 0.203 ± 0.033.
On the same count and under the same terms, then `CC(=O)OCC(=O)[C@@]12N=C(C)O[C@@H]1C[C@H]1[C@@H]3CCC4=CC(=O)C=C[C@]4(C)[C@H]3[C@@H](O)C[C@@]12C` [Deflazacort], with 0.23 ± 0.013.

For the origin of these results see the supplement of paper PMC9262897, “Low-cost anti-mycobacterial drug discovery using engineered E. coli” (Nature Communications, 2022).
